# Measurements: the supplement of paper PMC7156485
# “And” between values parts separate entries of the source, which are not always exact repeats. Equal entries are not always repeated. ± gives the standard deviation of the averaged measurements.
# Key:
# Details in all cases: concentration: 10 µM; 24 h
# HCC1569 [1] = assay: cell number relative to DMSO (% of DMSO); higher = more cells (less growth inhibition / toxicity)
# How it was run: (§1)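 For HCC1569 and TDF cells, compounds at 10 µM were applied for 24 h at 37 °C in triplicate in 384-well plates. Cells were fixed in 3.7% formaldehyde, stained for H1.0 and with DAPI, and imaged at ×10 over six fields per well. The endpoint, H1.0 nuclear intensity or cell number, is shown as percent of the plate control using the median of replicates. Positional effects were smoothed for HCC1569 only.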
# TDF [2] = assay: as above
# How it was run: as §1
# TDF [3] = assay: H1.0 immunofluorescence intensity relative to DMSO (% of DMSO); higher = stronger H1.0 induction, active = 120 or more
# How it was run: as §1
# HCC1569 [4] = assay: H1.0 immunofluorescence intensity relative to DMSO (% of DMSO); higher = stronger H1.0 induction, active = 140 or more
# How it was run: as §1
# 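For H1.0 immunofluorescence intensity relative to DMSO in this document: TDF is a line of transformed human dermal fibroblasts of mesenchymal origin.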
# 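For cell number relative to DMSO in this document: TDF denotes transformed human dermal fibroblasts of mesenchymal origin.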
Structure (SMILES),cell number (HCC1569 [1]),cell number (TDF [2]),H1.0 immunofluorescence intensity (TDF [3]),H1.0 immunofluorescence intensity (HCC1569 [4])
CCC1(O)CC2CN(CCc3c([nH]c4ccccc34)C(C(=O)OC)(c3cc4c(cc3OC)N(C)C3C(O)(C(N)=O)C(O)C5(CC)C=CCN6CCC43C65)C2)C1.O=S(=O)(O)O (configuration not stated) [Vindesine sulfate],55.4,8.86,155 (active),179 (active)
NC(=O)OCC(COC(N)=O)c1ccccc1 [Felbamate],111 ± 15,109 ± 1.2,97 (inactive),93.1 (inactive)
CC1CNc2c(cccc2S(=O)(=O)NC(CCCN=C(N)N)C(=O)N2CCC(C)CC2C(=O)O)C1 (configuration not stated) [Argatroban],107,104,94.1 (inactive),112 (inactive)
CC(C)C(NC(=O)OCc1ccccc1)C(=O)NC(C=O)Cc1ccccc1 (configuration not stated),99.5,96.2,103 (inactive),102 (inactive)
N[C@@H](COP(=O)(O)O)C(=O)O [O-Phospho-L-serine],99.1,101,94.9 (inactive),96.7 (inactive)
CCCCCC=CCC=CCCCCCCCCCC(=O)O [Eicosadienoic acid],103 ± 1.2,92.6 ± 7.5,100 (inactive),96.4 (inactive)
CC1CCN=C(N)S1.Cl (racemic),98.5,103,108 (inactive),100 (inactive)
CCCCCCCC/C=C\CCCCCCCC(=O)NCc1ccc(O)c(OC)c1 [(9Z)-N-(4-hydroxy-3-methoxybenzyl)-9-octadecenamide],40.4,91.5,95.2 (inactive),171 (active)
CC(=O)Nc1ccc(NC(=S)NC(=O)c2ccc(C(C)(C)C)cc2)cc1 [p53 Activator (Tenovin-1)],96.5,91.1,104 (inactive),153 (active)
"COc1cc(C=Cc2ccccc2)oc(=O)c1 [5,6-Dehydrokawain]",104,97.5,99 (inactive),92.6 (inactive)
CNC1CC2OC(C)(C1OC)n1c3ccccc3c3c4c(c5c6ccccc6n2c5c31)C(=O)NC4O (configuration not stated),20.4,8.22,139 (active),121 (inactive)
c1ccc2c(Oc3nc(Nc4ccc(N5CCOCC5)cc4)c4ncn(C5CCCCC5)c4n3)cccc2c1,84.3,92.2,101 (inactive),150 (active)
CN1CCc2cc(Cl)c(O)cc2C(c2ccccc2)C1.Cl (configuration not stated),103,104,88.5 (inactive),94.6 (inactive)
Nc1ncnc2n[nH]c(Nc3ccc(F)cc3)c12,95.7,102,90.1 (inactive),118 (inactive)
COC(=O)C1=C(C#N)NC(C)=C(C(=O)OC(C)C)C1c1cccc([N+](=O)[O-])c1 (configuration not stated),89.8,97.4,98.2 (inactive),123 (inactive)
Cl.NO [Hydroxylamine hydrochloride],96.2,95.5,97.8 (inactive),89.7 (inactive)
O=C1C=CC(=C2NC(c3ccncc3)=C(c3ccc(F)cc3)N2)C=C1,79.5 and 79.7,95.1 and 96.9,97.7 (inactive) and 97.1 (inactive),125 (inactive) and 124 (inactive)
Cc1cc2c(OCC(CNC(C)(C)C)OC(=O)c3ccccc3)cccc2[nH]1 (configuration not stated) [Bopindolol],98.1,89.5,99 (inactive),103 (inactive)
CCC(Sc1nnc2c(n1)[nH]c1ccccc12)C(=O)N1c2ccccc2Sc2ccccc21 (configuration not stated),96.4,96.3,103 (inactive),700 (active)
CCCCOC(=O)NC(=O)C1c2ccccc2Oc2ccccc21 [butyl 9H-xanthen-9-ylcarbonylcarbamate],102,106,90.1 (inactive),107 (inactive)
CC1=CCC(C)(C)C=CC(=O)C(C)=CCC1 [Zerumbone],87.7,89.7,104 (inactive),121 (inactive)
COc1cc2ncn(-c3cc(OCc4ccc(S(C)(=O)=O)cc4)c(C(N)=O)s3)c2cc1OC [Polo-like Kinase Inhibitor I],104,96.2,92.8 (inactive),112 (inactive)

Structure (SMILES),cell number (HCC1569 [1]),cell number (TDF [2]),H1.0 immunofluorescence intensity (TDF [3]),H1.0 immunofluorescence intensity (HCC1569 [4])
CCCCC1=NC2(CCCC2)C(=O)N1Cc1ccc(-c2ccccc2-c2nn[nH]n2)cc1,101,99.3,101 (inactive),88.4 (inactive)
CCCCCC=CCC=CC=CC=CCC(=O)CCCC(=O)O [5-Ketoeicosatetraenoic acid],99.9,95.5,98.1 (inactive),96.5 (inactive)
CC12C=CC(=O)C=C1CCC1C2C(O)CC2(C)C1CCC2(O)C(=O)CO (configuration not stated) [Prednisolone],100,99.4,84.9 (inactive),115 (inactive)
COC(=O)Nc1nc2ccc(C(=O)c3ccccc3)cc2[nH]1 [Mebendazol],69.2,11.6,188 (active),127 (inactive)
CCCCCCCCCCCCCCCCOCC(COCC(F)(F)F)OP(=O)([O-])OC.[Li+] (configuration not stated),102,93.8,99.5 (inactive),92.3 (inactive)
CC(C)=CCCC(C)(O)C1CCC2(C)C1CCC1C3(C)CCC(=O)C(C)(C)C3CCC12C (configuration not stated) [Dipterocarpol],95.8,102,97.8 (inactive),82.7 (inactive)
CC#CCOC(=O)c1c(C)nc2sc3c(c2c1N)CCC(O)C3 (configuration not stated),87.1,85.8,99.5 (inactive),134 (inactive)
CCCCc1oc2ccccc2c1C(=O)c1cc(I)c(OCCN(CC)CC)c(I)c1.Cl [Amiodarone.HCl],99.7,105,93.8 (inactive),110 (inactive)
c1ccc(-c2n[nH]c3c2oc2ccccc23)cc1,101,103,94.2 (inactive),126 (inactive)
COc1cc(Br)c(CC2c3cc(OC)c(OC)cc3CCN2C)cc1OC (racemic),99.7,98.5,97.8 (inactive),97.6 (inactive)
COc1c2ccoc2cc2oc(C)cc(=O)c12 [Visnagin],103,102,94.7 (inactive),82.3 (inactive)
CN1CCCCC1CCN1c2ccccc2Sc2ccc(S(C)=O)cc21.O=S(=O)(O)c1ccccc1 (configuration not stated) [Mesoridazine besylate],103,111,92.4 (inactive),109 (inactive)
CCN(CC)CCCCN1c2ccccc2Oc2ccc(Cl)cc21.Cl,88.8,86.3,110 (inactive),159 (active)
COc1ccc(CN2CCN(C(c3ccc(F)cc3)c3ccc(F)cc3)CC2)c(OC)c1OC [Lomerizine],102,98.8,92.3 (inactive),105 (inactive)
CCCCCCCCC=CCCCCCCCC(=O)O [Oleic Acid],105,103,91.8 (inactive),87.8 (inactive)
CCCCCC(O)C=CC1OC(O)CC(O)C1CC=CCCCC(=O)O (configuration not stated) [Thromboxane B2],96.2,95.2,102 (inactive),97.9 (inactive)
OCC(CO)(CO)NCC(O)Cn1c2ccc(Cl)cc2c2cc(Cl)ccc21 (configuration not stated),74.3,76.8,125 (active),168 (active)
COc1ccc2cc(OCC3(C(=O)O)CN(C(=O)c4ccc(F)cc4)C3)ccc2c1,105,103,93.7 (inactive),95.8 (inactive)
CN(C)CCC(CSc1ccccc1)Nc1ccc(S(=O)(=O)NC(=O)c2ccc(N3CCN(Cc4ccccc4-c4ccc(Cl)cc4)CC3)cc2)cc1[N+](=O)[O-] (configuration not stated),30.5,106,110 (inactive),129 (inactive)
CCCCCC=CCC=CCC=CC=CC(O)CCCC(=O)O (configuration not stated),97,103,104 (inactive),105 (inactive)
Cc1ccccc1C(OCCN(C)C)c1ccccc1.O=C(O)CC(O)(CC(=O)O)C(=O)O (configuration not stated) [Orphenadrine citrate],111,113,91.6 (inactive),96.1 (inactive)
